# From PubChem BioAssay AID624354 (Sanford-Burnham Center for Chemical Genomics, 2012)
# Among all 360,000 compounds or so, about 3,800 (1.1%) were called active. This excerpt belongs to a sample that is enriched for actives. A number with no mark means an inactive call.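 The calls were made as follows: active = compounds causing at least 50% loss of cell viability in the single-dose screen, relative to plate controls; inactive = the rest.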
# Experiment: viability loss with TRAIL in NB7+C8 cells, primary screen, TRAIL sensitizer project, cell-based, ATPlite luminescence (AID 624354)
# Conditions: at 10 µM, stronger effect = higher value
row,SMILES,"inhibition (viability loss, TRAIL sensitization)"
1,CCN1CCCC1CNC(=O)Cn1cnc2ccc(S(=O)(=O)N3CCC(C)CC3)cc2c1=O (stereo unspecified),3.92%
2,COc1cccc2c1OCC(C(=O)NCc1ccc(Cl)cc1Cl)=C2,12.2%
3,COc1cccc(C(=O)N/N=C(\C)c2cccc(NC(=O)c3ccc(F)cc3)c2)c1OC,16.9%
4,O=C(O)c1c(NC(=O)N2CCCC2)sc2c1CCCC2,1.53%
5,CC(C)OC(=O)c1ccc(NCc2cc(O)ccc2O)cc1Cl,78.8% (active)
6,O=C(NNC(=O)c1cc(S(=O)(=O)N2CCCCC2)ccc1Cl)c1ccccc1O,14%
7,Clc1ccc(COn2c(-c3ccc(Cl)cc3Cl)nc3ncccc32)cc1,7.77%
8,N/C(=N\OC(=O)c1ccc([N+](=O)[O-])cc1)c1ccccn1,24.5%
9,CCN(C(=O)COc1cccnc1[N+](=O)[O-])C1CCS(=O)(=O)C1 (stereo unspecified),-20.2%
10,Cc1cc(C(=O)NCCc2ccc(Cl)cc2)c(C)o1,-14.9%
11,CN(C)CCCN(C(=O)c1ccc(S(=O)(=O)N2CCCc3ccccc32)cc1)c1nc2ccc(F)cc2s1,49.7% (active)
12,COc1ccc(C(C)(O)c2nc(-c3cc(F)cc(F)c3)cs2)cc1 (stereo unspecified),21%
13,CC(=O)N1CCCc2cc(S(=O)(=O)N3CCCC(C(=O)N4CCN(c5cccc(Cl)c5)CC4)C3)ccc21 (stereo unspecified),35.8%
14,COc1ccc(/C=N/Nc2ccccc2C(=O)O)cc1,55.9% (active)
15,CCC1Oc2ccccc2N(CC(=O)NCCCN2CCN(CC)CC2)C1=O (stereo unspecified),-10.7%
16,O=C1CSC(c2ccc(Cl)cc2)N1 (stereo unspecified),0.721%
17,CCN(CC)S(=O)(=O)c1ccc(N2CCOCC2)c(NC(=O)C2CSC3(C)CCC(=O)N23)c1 (stereo unspecified),-1.07%
18,COc1ccc(C(C(=O)NC2CCCCC2)N(C(=O)c2snc(C(N)=O)c2N)c2ccccc2OC)cc1 (stereo unspecified),1.04%
19,CCN(CC)CCCC(C)n1c2nc(=O)[nH]c(=O)c-2nc2cc(Cl)ccc21 (stereo unspecified),48.4% (active)
20,Cc1ccc2cc(CCNC(=O)c3ccc4c(c3)OCO4)c(=O)[nH]c2c1,1.68%
21,Cn1c(=NC(=O)c2cnccn2)sc2ccccc21,61.8% (active)
22,CCCCc1cc(=O)oc2cc(C)cc(OCc3nn[nH]n3)c12,10.2%
23,CCOc1ccc(/C=N\NC(=O)c2c(C)nc3cc(C)ccn23)cc1,7.46%
24,CCOc1ccc(CCNC(=O)COC(=O)CCS(=O)(=O)c2ccc(C)cc2)cc1OCC,6.55%
25,N#Cc1ccccc1NC(=O)c1ccc2c(c1)OCO2,0.697%
26,COc1ccc(C2=Nc3ccccc3NC(=O)C2N(C(=O)c2cc3ccccc3[nH]2)c2ccccc2)cc1 (stereo unspecified),-7.09%
